# High-throughput results deposited in PubChem BioAssay by National Center for Advancing Translational Sciences (NCATS).
# In the library only some 3.2% were active in any assay of this set; here they are far more common.
# RGS12 GoLoco inh = qHTS Assay for Inhibitors of RGS12 GoLoco Motif Activity (Red Fluorophore); Guanine nucleotide-binding protein G(i) subunit alpha-1 (Homo sapiens), P63096; Gai1:RGS12 GoLoco peptide FP, rhodamine, 10 min; Potency, µM (highest dose often 61.6 µM), inactives show at the highest dose activity, negative = inhibition, actives largely listed as inhibitors; 230,000 compounds, 0.44% hits; AID 880, 2007; active = well fitted inhibition curve with a large enough effect, not every such curve was filed as active; inactive = no such curve, though single readings can be large or run the other way; also: nearly all actives have a fitted effect of over 30% in size
# TRb SRC2 PPI = qHTS for Inhibitors of the Interaction of Thyroid Hormone Receptor and Steroid Receptor Coregulator 2; TRbeta-SRC2 peptide binding, fluorescence polarization; receptor liganded with 1 µM T3; Potency, µM (series often up to 106 µM), for inactives: at the top dose activity change, negative = inhibition, actives largely listed as inhibitors; Thyroid hormone receptor beta (Homo sapiens), P10828; 280,000 compounds, 0.065% hits;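 also: plate controls were bound peptide for no effect and peptide without receptor for full effect; nearly all actives have a fitted effect of over 50% in size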
# Target sequence (P10828 whole entry, looked up): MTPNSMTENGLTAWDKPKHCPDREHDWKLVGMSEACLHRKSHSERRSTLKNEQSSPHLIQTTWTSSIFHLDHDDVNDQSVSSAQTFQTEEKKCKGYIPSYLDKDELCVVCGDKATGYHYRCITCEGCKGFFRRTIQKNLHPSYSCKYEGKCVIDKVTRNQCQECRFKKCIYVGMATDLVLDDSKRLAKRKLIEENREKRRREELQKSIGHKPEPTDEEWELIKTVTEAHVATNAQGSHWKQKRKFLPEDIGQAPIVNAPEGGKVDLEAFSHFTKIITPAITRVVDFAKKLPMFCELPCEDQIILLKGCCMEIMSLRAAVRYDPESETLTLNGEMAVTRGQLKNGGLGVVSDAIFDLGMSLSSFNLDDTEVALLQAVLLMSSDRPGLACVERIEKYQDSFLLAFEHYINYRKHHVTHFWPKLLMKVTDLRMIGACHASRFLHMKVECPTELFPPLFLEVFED
#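 A fluorescence polarization screen tested compounds at multiple concentrations against complex formation between 0.6 uM TRb ligand-binding domain and 20 nM Texas Red SRC2 peptide, with 1 uM T3 present; readout after 5 hr.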
# TR SRC2 fluor cs = Total Fluorescence Counterscreen for Inhibitors of the Interaction of Thyroid Hormone Receptor and Steroid Receptor Coregulator 2; TRb/SRC2 Texas Red total fluorescence interference; 280,000 compounds, 0.29% hits; Potency, µM (series often up to 106 µM), for inactives: at the highest dose fluorescence change, negative = quenching; active = well fitted curve in either direction with a large enough effect; inconclusive = small, poorly fitted or top-dose-only effect
#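 Human TRβ ligand-binding domain (0.6 uM) and Texas Red SRC2 peptide (20 nM) in Tris buffer with 1 uM T3 and 5% DMSO were incubated with pinned compound for 5 hr at ambient temperature. Total fluorescence was computed as S + 2P (555/632 nm).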
# Tau FP inhib = qHTS for Inhibitors of Tau Fibril Formation, Fluorescence Polarization; 280,000 compounds, 0.39% hits; AID 1468, 2008; Microtubule-associated protein tau (Homo sapiens), P10636; K18 P301L tau heparin fibrillization, Alexa594 FP, 6 h; Potency, µM (doses to about 57.7 µM), inactives show at the highest dose activity, negative = inhibition, most hits filed as inhibitors; also: nearly all actives have a fitted effect of over 55% in size
# Target sequence (P10636 561-689 P618L limits assumed): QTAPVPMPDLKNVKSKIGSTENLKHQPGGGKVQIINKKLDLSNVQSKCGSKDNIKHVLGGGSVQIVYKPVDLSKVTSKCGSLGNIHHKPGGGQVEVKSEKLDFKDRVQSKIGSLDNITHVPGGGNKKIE
#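 Human K18 P301L fragment (15 uM unlabeled plus 0.24 uM Alexa 594-labeled) in 100 mM sodium acetate pH 7 with compound, aggregation induced by 20 uM heparin for 6 hr at 37 C. ThT (30 uM) added for 1 hr, then Alexa 594 FP read.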
# Tau ThT inhib = qHTS for Inhibitors of Tau Fibril Formation, Thioflavin T Binding; Microtubule-associated protein tau (Homo sapiens), P10636; recombinant tau K18 P301L, heparin-induced fibrillization, ThT fluorescence; Potency, µM (series often up to 57.4 µM), for the others: top-dose activity, negative = inhibition, most hits filed as inhibitors; 270,000 compounds, 2.1% hits; also: nearly all actives have a fitted effect of over 55% in size
#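 K18 P301L tau (15 uM + 0.24 uM Alexa 594-tagged), heparin 20 uM, NaOAc pH 7, 6 h 37 C; ThT 30 uM, 1 h RT, ex 450/em 510 nm.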
# Tau fluor cs = Counterscreen qHTS for Inhibitors of Tau Fibril Formation, Fluorescence Polarization | tau K18 P301L Alexa594 fluorescence, heparin fibrillization | Potency, µM (series often up to 57.7 µM), for inactives: top-dose activity change, negative = decrease | 280,000 compounds, 0.93% hits | AID 1463, 2008; also: nearly all actives have a fitted effect of over 55% in size
#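 Human tau K18 P301L (15 uM unlabeled, 0.24 uM Alexa 594-labeled) in 100 mM sodium acetate pH 7 with 20 uM heparin, 6 hr at 37 C. ThT 30 uM added, 1 hr ambient; Alexa 594 FP and total fluorescence read at 555/632 nm.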
# Starred values were filed as active, the others as inactive; ? = inconclusive; / = no result given; ! = a repeat was not active; [ ] = remark or other dose. Unless noted, calls follow the shape of the dose curve; as a rule, active = well fitted curve in the direction sought with a large enough effect; inconclusive = small, poorly fitted or top-dose-only effect, or another doubt; inactive = no such curve, though single readings can be large; an effect the other way counts as inactive or inconclusive. Unless noted, % is scaled to controls: 0 for no effect and ±100 for the full control effect; potency is read from the fitted curve at half-maximal effect.
SMILES,RGS12 GoLoco inh,TRb SRC2 PPI,TR SRC2 fluor cs,Tau FP inhib,Tau ThT inhib,Tau fluor cs
N#C/C(=C\c1ccc(-c2ccccc2Cl)o1)C(=O)Nc1nc2ccccc2s1,9.9%,-1.6%,-1.3%,13.3%,3.55µM*,-5.4%
CC(C)Nc1oc(-c2ccccc2)nc1-c1cccc2ccccc12,1.5%,2.2%,-1.6%,-8.8%,-11.5%,-8.2%
Nc1[nH]n2c(=O)c3c(nc2c1N=Nc1ccc(Cl)cc1)CCCC3,3.3%,4.0%,0.1%,-1.8%,1.41µM*,-9.2%
CCCCN1CCCC1C(=O)Nc1c(C)cc(C)cc1C (stereo unspecified),/,6.2%,-3.0%,/,/,/
O=C(Cc1cccs1)Nc1cccc(-c2nc3cc4ccccc4cc3[nH]2)c1,2.9%,7.5%,-1.6%,28.2µM*,?,14.1µM*[quencher]
CCOc1ccc(S(=O)(=O)Nc2cccc(-c3ccc(N4CCCC4)nn3)c2)cc1,/,-7.3%,20µM*[quencher],-5.7%,-8.7%,-27.9%
Cc1[nH]n2c(=O)c3c(nc2c1-c1ccc(Cl)cc1)CCC3,8.5%,-12.7%,2.4%,6.5%,-6.8%,1.4%
C=CC(=O)CC,-5.4%,-1.4%,-0.8%,/,/,/
Cc1cc(-c2ccc(N=Nc3ccc4c(S(=O)(=O)O)cc(S(=O)(=O)O)c(N)c4c3O)c(C)c2)ccc1N=Nc1ccc2c(S(=O)(=O)O)cc(S(=O)(=O)O)c(N)c2c1O,28.6%,25.1µM*,17.8µM*[fluorescent],3.16µM*,1.41µM*,0.794µM*[quencher]
O=[N+]([O-])c1ccc(C(=S)N2CCN(c3ccc(F)cc3)CC2)cc1,0.3%,2.5%,0.4%,-0.9%,?,-28.2%
COc1cc(OC)cc(C(=O)Nc2ccc3nc(N4CCC(C)CC4)cc(C)c3c2)c1,/,3.8%,-3.7%,?,?,3.98µM*[quencher]
O=C(O)c1cccc(-c2ccc(/C=N/Nc3ccc([N+](=O)[O-])cc3)o2)c1,60.1%,0.5%,-13.2%,-9.1%,/,15.8µM*[quencher]
CCOC(=O)c1ccc(NC(=O)Cn2cc(C(=O)c3cccs3)c3ccccc32)cc1,/,2.5%,0.7%,15.8µM*,-11.1%,?
Fc1cnc(N/N=C/c2ccc(-c3ccc(Br)cc3)o2)nc1N1CCOCC1,0.8%,-4.3%,-2.9%,-5.0%,10µM*,12.6µM*[quencher]
O=C(O)[C@H](C1NCCS1)N1Cc2ccccc2C1 (stereo partly specified),2.5%[14.2 µM],/,/,/,/,/
c1ccc2nc(-c3ccc4c(c3)OCO4)ccc2c1,6.1%,-1.8%,-1.0%,2.2%,?,-7.5%
COc1cc(/C=C/C(=O)c2ccc(O)cc2O)ccc1O,/,11.9%,-12.5%,/,/,/
O=[N+]([O-])c1ccccc1NC(=S)N/N=C/c1ccc(O)c(O)c1,3.6%,1.1%,-12.7%,2.4%,5.62µM*,?
NC(N)=Nc1nc2ccc([N+](=O)[O-])cc2[nH]1,0.355µM*!,2.0%,-3.1%,6.0%,?,-6.5%
C[C@@](N)(Cc1ccc(O)c(O)c1)C(=O)O,-6.7%,-1.5%,?,?,4.47µM*,?
O=C1C=CC2=C3c4cc(O)c(O)cc4C[C@@]3(O)COC2=C1,0.355µM*,-17.9%,14.4%,?,8.91µM*,?
Cc1cc(N2CCC(C)CC2)nc2ccc(NC(=O)/C=C/c3cccc(Cl)c3)cc12,/,16.9%,9.1%,24.1%,6.31µM*,14.1µM*[quencher]
Cc1onc(-c2ccccc2)c1C(=O)NC(=S)Nc1sc2c(c1C#N)CCCC2,22.5%,-1.2%,-0.9%,?,28.2µM*,-28.5%
CCOc1cc(/C=C/c2cc(C(F)(F)F)[nH]c(=O)n2)ccc1O,33.8%,-1.2%,-3.3%,-7.9%,14.1µM*,-15.5%
CC(Sc1nnc(NC2CCCCC2)s1)C(=O)Nc1ccc2c(c1)C(=O)c1ccccc1C2=O (stereo unspecified),14.9%,8.5%,-0.7%,14.3%,?,15.8µM*[quencher]
SMILES,RGS12 GoLoco inh,TRb SRC2 PPI,TR SRC2 fluor cs,Tau FP inhib,Tau ThT inhib,Tau fluor cs
CC(C)=CCC/C(C)=C/C=N/NC(=O)c1ccc([N+](=O)[O-])cc1,-3.2%,1.2%,?,5.5%,?,-16.4%
C#CCCCO/N=C1/C[C@@H](O)[C@@H](O)[C@@H]2[C@@H]3C(=O)N(C[C@@H]4CCCO4)C(=O)[C@H]3CC[C@H]12,/,-2.2%[11.2 µM],-3.2%[11.2 µM],2.6%[11.6 µM],-4.0%[11.5 µM],-4.9%[11.6 µM]
CCCn1c(-c2ccc(F)cc2)nc2c(NCCCN3CCCCC3C)nc(C)nc21 (stereo unspecified),6.6%,-0.6%,-0.2%,5.3%,-11.7%,-8.8%
CCOc1ccc(Nc2ncnc3ccc([N+](=O)[O-])cc23)cc1,-3.4%,-3.7%,-5.8%,15.8%,10µM*,-16.4%
O=[N+]([O-])c1ccc(N2CCN(C(=S)NCc3ccc(Cl)cc3)CC2)cc1,13.4%,-8.7%,-0.2%,?,?,?
Cc1cccc(/C=C2\CCC(=C3SCCCS3)C2=O)c1,-8.4%,-10.0%,-3.7%,-4.9%,1.41µM*,-21.8%
Cc1nc(-c2ccc(Cl)cc2)oc1COC(C)(C)C(=O)O,/,6.0%,-0.2%,/,/,/
CN1CCN(C(=S)c2ccc(-c3cccc(Cl)c3Cl)o2)CC1,7.2%,-2.9%,-0.2%,1.7%,14.1µM*,-20.8%
CCOc1cccc(NC(=O)Cc2cccs2)c1,2.4%,7.3%,0.8%,10.7%,-1.9%,3.0%
CC1(C(=O)O)NCCc2cc(O)c(O)cc21 (stereo unspecified),-8.3%,4.1%,-3.7%,?,20µM*,-15.6%
COc1ccc(COc2cc(-c3cccc(OC)c3)nc3ccc(NC(C)=O)cc23)cc1,6.2%,4.5%,2.8%,?,-4.8%[81.4 µM],-24.2%[81.3 µM]
O=c1[nH]c(=O)n(Cc2ccccc2)c2nc(-c3ccco3)cc(C(F)(F)F)c12,17.0%,4.7%,1.4%,3.3%,-14.5%,-5.2%
O=C(Oc1ccc(Br)cc1C(=S)N1CCCCC1)c1cc([N+](=O)[O-])cc([N+](=O)[O-])c1,0.9%,-13.3%,-2.9%,-0.7%,?,22.4µM*[quencher]
CCCCC/C=C\C/C=C\C/C=C\CCCCCCC(=O)NCC(=O)O,1.8%,1.2%,-0.4%,1.9%,-9.2%,-3.6%
COC(=O)CCC(=O)OC1(C)C(=O)C2=CN(CC(C)C)C(c3ccc(OC)cc3)=CC2=C(Br)C1=O (stereo unspecified),16.3%[14.2 µM],0.4%[11.2 µM],-2.4%[11.2 µM],8.91µM*!,10µM*!,-7.4%[11.6 µM]
